# Measured values reported in PubChem BioAssay (NCI).
# Compounds without any hit were thinned out: in the full panel of roughly 83,000, 20% have a hit.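 The test compound was applied at a single concentration to cells in 96-well plates for 48 hours, and percent growth was recorded.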 Unmarked numbers belong to inactive results. Active and inactive are the calls of the source. How the source made its calls: active means growth percent below 10; inactive means the rest.
# Legend:
# Assay in all cases: NCI-60 one-dose screen, 48 h (100 = growth as untreated, 0 = no growth, -100 = all killed)
# Conditions in all cases: 10 µM unless noted
# HCT-15 colon = system: HCT-15 colon
# HT29 colon = system: HT29 colon
# SNB-75 CNS = system: SNB-75 CNS
# SNB-19 CNS = system: SNB-19 CNS
# U251 CNS = system: U251 CNS
# PC-3 prostate = system: PC-3 prostate
# SK-MEL-5 melanoma = system: SK-MEL-5 melanoma
# UACC-62 melanoma = system: UACC-62 melanoma
# SK-MEL-28 melanoma = system: SK-MEL-28 melanoma
# SK-MEL-2 melanoma = system: SK-MEL-2 melanoma
# EKVX NSCLC = system: EKVX NSCLC
# SN12C renal = system: SN12C renal
# UO-31 renal = system: UO-31 renal
# TK-10 renal = system: TK-10 renal
# ACHN renal = system: ACHN renal
# CAKI-1 renal = system: CAKI-1 renal
# A498 renal = system: A498 renal
# CCRF-CEM leukemia = system: CCRF-CEM leukemia
# MOLT-4 leukemia = system: MOLT-4 leukemia
Compound,growth (HCT-15 colon),growth (HT29 colon),growth (SNB-75 CNS),growth (SNB-19 CNS),growth (U251 CNS),growth (PC-3 prostate),growth (SK-MEL-5 melanoma),growth (UACC-62 melanoma),growth (SK-MEL-28 melanoma),growth (SK-MEL-2 melanoma),growth (EKVX NSCLC),growth (SN12C renal),growth (UO-31 renal),growth (TK-10 renal),growth (ACHN renal),growth (CAKI-1 renal),growth (A498 renal),growth (CCRF-CEM leukemia),growth (MOLT-4 leukemia)
O=C(COc1ccc(NC(=O)Nc2ccc(Cl)c(Cl)c2)cc1)N=Nc1c(O)[nH]c2ccccc12,56.1%,-45.9% (active),-39.5% (active),-24.5% (active),-87.7% (active),-44.6% (active),25.2%,-56.5% (active),-90.4% (active),-41.9% (active),18.6%,-32% (active),87.5%,30.5%,36.9%,15.6%,-53.6% (active),37.3%,1.27% (active)
COc1cc2oc(-c3cccc(C(=O)Nc4ccc(Cl)cc4)c3)cc(=O)c2c(OCCNC(=O)[C@H](CCC(=O)OC(C)(C)C)NC(=O)OC(C)(C)C)c1OC,100%,108%,74.2%,94.8%,96.8%,83.5%,89.3%,82%,99.2%,106%,90.7%,91.9%,74.4%,109%,93.7%,69.4%,113%,95.3%,71.6%
N#Cc1c(-c2ccccc2Cl)cc(-c2c[nH]c3ccccc23)[nH]c1=O,48.7%,107%,25.7%,69.5%,67%,72.8%,63.8%,50.3%,65.3%,49%,68.1%,61.5%,58.7%,102%,63.9%,55.5%,116%,32.2%,34.7%
N#Cc1c(-c2cccnc2)cc(-c2ccc3ccccc3c2)[nH]c1=O,80.7%,111%,14.4%,66.1%,77.7%,95.5%,78.2%,93.8%,104%,110%,87.1%,74.3%,79%,109%,90.2%,89.7%,111%,82%,91.5%
COc1cc(/C=C/C(=O)c2ccc(C)cc2)ccc1Oc1nc(Nc2ccc(F)cc2)nc(N(C)C)n1,17.3%,44.1%,50.8%,23.4%,11.3%,50.8%,30.5%,42.1%,73.4%,44.9%,60.6%,17.4%,36.2%,77.3%,3.65% (active),35.6%,66.3%,17%,9.34% (active)
O=c1[nH]n(C(=S)N/N=C/c2ccccc2Cl)c(=O)c2ccccc12,-41.3% (active),0.552% (active),52.1%,8.55% (active),-46.5% (active),22.6%,5.82% (active),-65.4% (active),-26.3% (active),-33% (active),-35.4% (active),7.3% (active),15.6%,25.8%,5.27% (active),27.5%,38.7%,-11.2% (active),-1.75% (active)
S=C(NCCc1ccccc1)Nc1ccc(OCc2nc3ccccc3[nH]2)cc1,98%,108%,103%,102%,99.7%,105%,102%,93.1%,110%,121%,101%,96.8%,84.3%,112%,104%,87.3%,111%,96.7%,100%
CN1CCc2c(sc3ncnc(N/N=C/c4ccc(Cl)cc4Cl)c23)C1,10.2%,-88.4% (active),-50.4% (active),26.8%,2.63% (active),25.3%,-89.2% (active),-79.9% (active),-33.1% (active),9% (active),33.1%,-32.8% (active),-95.7% (active),-84% (active),-66.6% (active),-61.6% (active),28.5%,-8.48% (active),1.96% (active)
